A selection: hits, their analogues and other compounds. The true share with any hit is near 8.9%.
SW480 rerep: induces DNA re-replication in SW480 colon adenocarcinoma cells. SW480 DNA re-replication, Hoechst DNA content imaging, 48 h. Potency, µM (top dose mostly 46.1 µM), usual class: activators. 340,000 tested, 1.8% active. AID 624297; also: nearly all actives have a fitted effect of over 55% in size
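Hoechst fluorescence of nuclei (405 nm excitation, 500-530 nm emission) measured by plate-scanning imager after 48 hr compound exposure at 37 C; re-replication scored as increased number of nuclei with elevated intensity.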
KB-3-1 tox: KB-3-1 parental cell cytotoxicity. 400,000 tested, 1.4% active. AID 1347075. KB-3-1 viability, CellTiter-Glo ATP luminescence, 72 h. Potency, µM (top dose mostly 46.1 µM), actives largely listed as cytotoxic; also: nearly all actives have a fitted effect of over 60% in size
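Using CellTiter-Glo luminescence, growth of non-resistant KB-3-1 adenocarcinoma cells is assessed 72 h after pin-tool compound addition at 37 °C. Normalized responses across the concentration series yield fitted curves.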
KB-V1 MDR tox: KB-V1 MDR subline cytotoxicity | Potency, µM (titrated, usually from 46.1 µM), hits mostly cytotoxic | KB-V1 MDR cells viability, CellTiter-Glo, 72 h | 400,000 tested, 3.4% active | AID 1347076; also: nearly all actives have a fitted effect of over 60% in size
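Readout: CellTiter-Glo luminescence, 10 min after addition. Cells: KB-V1 MDR subline, 72 h at 37 degrees C with compound. Analysis: corrected, normalized data fitted to concentration-effect curves.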
D3 antag: antagonists of human D3 dopamine receptor; 360,000 tested, 2.5% active; D3R cells, DiscoveRx beta-arrestin luminescence, antagonist mode; stronger effect = lower value; AID 652054; max response, negative = inhibition, %; P35462; in the data active = max response below about -50%; inconclusive = no clear call, values can overlap the other calls
Target sequence (P35462 whole entry, looked up): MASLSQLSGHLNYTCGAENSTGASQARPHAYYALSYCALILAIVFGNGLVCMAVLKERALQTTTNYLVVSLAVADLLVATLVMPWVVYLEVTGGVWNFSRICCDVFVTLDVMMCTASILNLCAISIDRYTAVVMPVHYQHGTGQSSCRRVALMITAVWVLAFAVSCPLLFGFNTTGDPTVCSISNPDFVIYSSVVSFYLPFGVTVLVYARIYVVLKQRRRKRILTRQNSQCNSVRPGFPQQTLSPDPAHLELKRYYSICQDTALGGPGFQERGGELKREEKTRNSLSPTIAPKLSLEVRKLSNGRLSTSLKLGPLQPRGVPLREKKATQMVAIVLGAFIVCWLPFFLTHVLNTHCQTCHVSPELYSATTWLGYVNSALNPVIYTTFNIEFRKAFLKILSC
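Cells plated overnight at 1500 cells/well, then exposed to library compounds with dopamine controls for 90 minutes at 37 degrees C. DiscoveRx reagent added for 30–60 minutes at room temperature; luminescence read, quantitative HTS format.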
MCF10A rereplic: DNA re-replication induction in MCF 10a cells | MCF 10A DNA re-replication, Hoechst nuclear intensity, 48 h | Potency, µM (highest dose often 46.1 µM), actives largely listed as activators | 350,000 tested, 2.9% active; also: nearly all actives have a fitted effect of over 50% in size
D3 ag: D3 dopamine receptor (human) agonism. D3R DiscoveRx beta-arrestin cells, luminescence, 90 min. max activation, %. 410,000 tested, 0.58% active. AID 652048; in the data active = max activation above about 30%
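Agonist mode: compounds and dopamine controls were applied to plated cells for 90 min at 37 degrees C after an overnight attachment at 1500 cells/well. Luminescent read-out followed 30 - 60 minutes at room temperature with DiscoveRx detection reagent.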
Numbers stand for hits; 0 = inactive; ? = inconclusive; - = not tested or not shown; ! = not active in a repeat. Unless noted, calls follow the shape of the dose curve; as a rule, active = well fitted curve in the direction sought with a large enough effect; inconclusive = small, poorly fitted or top-dose-only effect, or another doubt; inactive = no such curve, though single readings can be large; an effect the other way counts as inactive or inconclusive.

SMILES | SW480 rerep | KB-3-1 tox | KB-V1 MDR tox | D3 antag | MCF10A rereplic | D3 ag
CC(=O)Nc1ccnc(-c2cccnc2)n1 | 0 | 0 | 0 | 0 | 0 | 0
Cc1ccc(-n2cc3c(c2-c2ccccc2Br)c(=O)n(C)c(=O)n3C)cc1N | - | 0 | 0 | - | - | 0
O=C(N/N=C/c1sc2ccccc2c1O)c1ccccc1 | 2.6µM | 0 | ? | 0 | ? | 0
CCc1ccc2[nH]c(=O)c(CN(CCN(CC)CC)C(=S)NCc3ccco3)cc2c1 | 0 | 23.1µM | ? | 0 | 0 | 0
CN(N=O)c1ccc2c(c1)Cc1ccccc1-2 | - | 0 | 0 | - | - | -
C(=C\c1ccco1)/c1nc2ccccc2[nH]1 | ? | ? | ? | 0 | 0 | 0
CC(=O)Nc1ccc(N2C(C(C)=O)=NN(c3ccc(Cl)cc3)C2c2sccc2C)cc1 (stereo unspecified) | ? | 0 | ? | 0 | 23.1µM | 0
CN(C)c1ccc(/C=C(/C#N)C(=O)NCc2ccccc2)o1 | 0 | 0 | 0 | -88 | 0 | 0
c1ccc2c(c1)oc1c(Nc3ccc(CN4CCOCC4)cc3)ncnc12 | 0 | ? | 18µM | 0 | 16µM | 0
COc1ccc(-c2cc(C(F)(F)F)nc(SCC(=O)NCc3cnn(C)c3C)n2)cc1OC | 0 | ? | 9.2µM | 0 | 0 | 0
COc1ccccc1N1CCN(CC(=O)Nc2ccc(CN3CCCCC3)cc2)CC1 | 0 | 0 | 0 | -65 | 0 | 0
COc1ccc(OC)c(NC(=O)CSc2nnnn2C2CCCC2)c1 | 0 | 0 | 0 | 0 | 0 | 36
CN(Cc1ccccc1)C(=O)Cn1c(=O)c2cccn2c2ccc(F)cc21 | - | - | - | - | - | 0
CC(C)c1nnc(NC(=O)CCS(=O)(=O)c2nc(-c3cccs3)cc(C(F)(F)F)n2)s1 | ? | 0 | 0 | ? | 3.66µM | 0
O=C(Cn1ncc2c([nH]c3ccccc32)c1=O)Nc1cccc(C(F)(F)F)c1 | - | 0 | 0 | - | - | 0
C[C@@H](C(=O)Nc1ccc2ccccc2c1)[C@@H]1C[C@@]1(C)[C@@H](NC(=O)c1cnccn1)c1ccccc1 | ? | 0 | 0 | -75.5 | 0 | 0
O=C(O)CCC(=O)c1ccc2c(c1)OCCO2 | 0 | 0 | 0 | 0 | 0 | 0
CCNc1ccc(-c2nc(-c3ccncc3)no2)cc1[N+](=O)[O-] | - | 0 | 0 | - | - | 0
Cc1oc(-c2ccc(C(=O)NCc3ccc(Cl)cc3)cc2)nc1CS(=O)(=O)c1ccccc1 | - | 0 | 0 | - | - | 0
O=C(c1ccco1)N1CCN(CCOCCOc2cccc3ccccc23)CC1 | 0 | 0 | ? | 0 | 0 | 88.6
Fc1ccc(CNC(=S)Nc2cccc(C(F)(F)F)c2)cc1 | 0 | ? | 21µM | 0 | 0 | 0
COc1cc(C(=O)OCC(C)=O)ccc1OCc1c(C)noc1C | 16µM | 15µM | ? | 0 | 21µM | 0
O=C(N/N=C/c1ccccc1[N+](=O)[O-])c1ccc(COc2ccccc2-c2ccccc2)cc1 | 0 | ? | 2.1µM | 0 | 0 | 0
O=C(COc1ccc(Cl)cc1Cl)Nc1ccc(CN2CCOCC2)cc1 | ? | 0 | 0 | 0 | 0 | 0
COC(=O)C(NNc1ccccc1)(NC(=O)c1ccc(F)cc1)C(F)(F)F (stereo unspecified) | 0 | ? | 23.1µM | 0 | 0 | 0
SMILES | SW480 rerep | KB-3-1 tox | KB-V1 MDR tox | D3 antag | MCF10A rereplic | D3 ag
N#Cc1ccccc1NC(=O)C(=O)NCCc1csc(-c2ccc(C(F)(F)F)cc2)n1 | - | - | - | - | - | 0
Cc1ccc(S(=O)(=O)N(C)c2ccc(OC(=O)c3cccs3)cc2)cc1C | 0 | 0 | 0 | 0 | 0 | 0
Cc1ccccc1/C=c1\s/c(=C\C(=O)C(C)(C)C)[nH]c1=O | ? | ? | ? | 0 | 16.4µM | 0
Cc1ccc(CN2COc3c(Cl)cc4c(-c5ccccc5)cc(=O)oc4c3C2)cc1 | - | 0 | 0 | - | - | 0
COc1ccc(CNC(=O)CCCc2nnc3n(C(C)C)c(=O)c4sccc4n23)cc1 | - | - | - | - | - | 0
C=Cc1ccc(C2=CC(=O)C[C@H](c3ccc(OC)cc3)C2)cc1 | 0 | 0 | 0 | -52.1 | 0 | 0
CCOc1cc(/C=N/O)cc(Br)c1OCc1ccc(Cl)cc1 | ? | 0 | 0 | 0 | 11.2µM | 0
CC1(C)CC(=O)C2=C(C1)NC(SCC(=O)Nc1ccccc1)=C(C#N)C21CCCCC1 | 0 | ? | 21µM | 0 | 0 | 0
COc1ccc(Cc2nnc(NC(=O)c3ccccc3[N+](=O)[O-])s2)cc1 | 0 | 0 | 0 | 0 | 23.1µM | 0
COc1ccc(C(C)(NC(C)=O)c2nc(-c3cncnc3)cs2)cc1 (stereo unspecified) | - | 0 | 0 | 0 | - | 0
COc1ccccc1OCCCCCCN1CCOCC1 | 0 | 0 | 0 | 0 | 0 | 0
COCC(=O)O[C@]1(CCN(C)CCCc2nc3ccccc3[nH]2)CCc2cc(F)ccc2[C@@H]1C(C)C | ? | ? | 15µM | ? | 0 | 0
Oc1c(Br)cc(/C=N/Nc2ccc(Cl)nn2)cc1Br | 0 | 0 | 0 | 0 | 0 | 0
Cc1cccc(N2CCN(C(=O)C3CCN(c4ncnc5c4nc4n5CCCCC4)CC3)CC2C)c1 (stereo unspecified) | ? | ? | ? | 0 | 14.6µM | 35.3!
CCOC(=O)c1c(NC(=O)c2ccccc2C(=O)O)sc2c1CCCC2 | 0 | 0 | 0 | 0 | 0 | 0
CCCCNc1c(-c2ccc(SC(C)CC)cc2)nc2ccccn12 (stereo unspecified) | ? | 18µM! | 13µM! | 0 | ? | 30!
Cc1ccc(OCCN2C(=O)c3ccccc3C2=O)c([N+](=O)[O-])c1 | ? | 0 | 0 | -69 | 0 | 0
CC1=CC(=C(c2ccc(N)cc2)c2ccc(N)cc2)C=CC1=N | 0 | 2.3µM | ? | - | 0 | 0
COc1ccc(NS(=O)(=O)c2ccc(NC(=O)c3ccc(CN4CCOCC4)cc3)cc2)cc1 | ? | ? | 0 | 0 | ? | 0
C=CCOc1ccc2ccccc2c1CNCCCN1CCOCC1 | 0 | 0 | 16.4µM | 0 | 0 | 0
Cc1ccc(NC(=O)CSc2nc3c(oc4ccccc43)c(=O)n2Cc2ccco2)cc1F | - | 0 | 0 | - | - | 0

Compound activity deposited in PubChem by National Center for Advancing Translational Sciences (NCATS).
